# Screens deposited in PubChem BioAssay by National Center for Advancing Translational Sciences (NCATS).
# An excerpt weighted towards active compounds, which were near 10% of everything screened.
# LMNA splice mod: changes lamin A minigene splicing in HeLa cells; AID 1487; actives 0.01% (n = 200,000); HeLa LMNA splicing GFP/RFP minigene ratio, 48 h; Potency, µM (doses to about 46.1 µM), without a hit: at the highest dose ratio change, negative = inhibition, hits mostly inhibitors; active = well fitted inhibition curve with a large enough effect in the signal ratio, with a control signal flat, not every such curve was filed as active; inconclusive = small, poorly fitted or top-dose-only effect, or effect the other way, or a change in a side signal; the % refers to the signal ratio; note: potency is the fitted concentration of half-maximal effect
#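 S3 HeLa stable clones carrying a lamin A-EGFP splicing minigene plus DsRed2 were seeded at 600 cells/well in Opti-MEM with 2% FBS, pin-dosed and incubated 48 h at 37°C. Acumen cytometry (488 nm) gave the GFP/RFP total-intensity ratio.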
# HPGD inh: inhibitors of human 15-hydroxyprostaglandin dehydrogenase (HPGD). P15428. purified HPGD, NADH fluorescence kinetic, PGE2 substrate. Potency, µM, for inactives: top-dose activity change, negative = inhibition, actives largely listed as inhibitors. actives 4.3% (n = 150,000); note: potency is the fitted concentration of half-maximal effect
# Target sequence (P15428 whole entry, looked up): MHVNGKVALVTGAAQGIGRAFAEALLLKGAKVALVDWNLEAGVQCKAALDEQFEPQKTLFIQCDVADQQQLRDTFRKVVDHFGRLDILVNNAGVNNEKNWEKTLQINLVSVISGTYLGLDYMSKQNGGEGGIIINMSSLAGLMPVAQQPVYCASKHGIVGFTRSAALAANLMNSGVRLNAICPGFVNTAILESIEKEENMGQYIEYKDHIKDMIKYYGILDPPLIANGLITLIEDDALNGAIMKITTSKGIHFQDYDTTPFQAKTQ
#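 20 nM HPGD preincubated 15 min at room temperature with compound in 50 mM Tris-HCl pH 8, 0.01% Tween 20. Started with 1 mM NAD+ and 30 uM prostaglandin E2; NADH fluorescence (360/450 nm) read 5 times over 30-s intervals, last minus first.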
# PNC inhibitor: perinucleolar compartment assembly inhibition. PC3M PTB-GFP, PNC prevalence imaging, 16 h; hits give low values. AID 2417. actives 3.1% (n = 140,000). activity change (PNC), negative = inhibition, % at 10 µM;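 active = readout at or below -70, meaning at least 70% loss of cells showing the perinucleolar compartment, a nuclear body marking cancer cells; inconclusive = readout between -30 and a set limit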;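 note: plate controls were DMSO wells for no effect and camptothecin positive control wells for full effect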
#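 Compounds are pinned in duplicate onto adhered PC3M cells stably expressing GFP-tagged PTB and incubated 16 h at 37 C. Cells are then fixed, nuclei stained with Hoechst, and PNC-positive cells counted.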
# ALDH1A1 inh: blocks purified human ALDH1A1 activity; actives 7.3% (n = 220,000); Potency, µM (top dose mostly 75.3 µM), without a hit: at the highest dose activity, negative = inhibition, actives largely listed as inhibitors; AID 1030; Purified ALDH1A1, NADH fluorescence, propionaldehyde substrate; P00352;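 note: potency is the fitted concentration of half-maximal effect; plate controls were no enzyme wells and a reference inhibitor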
# IMPase inh: IMPase inhibition in cells | P97697 | inhibition (IP1 accumulation), % at 46.1 µM | 120,000 tested, under 10 active | CHO-M1 cells, IP1 accumulation, HTRF TR-FRET ratio; active = well fitted curve in the direction sought with a large enough effect in the signal ratio, not every such curve was filed as active; inconclusive = small, poorly fitted or top-dose-only effect, or a change in a side signal; inactive = no such curve, though single readings can be large or run the other way; the % refers to the signal ratio;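 note: cells stimulated with carbachol in lithium chloride buffer; plate controls were DMSO basal wells for no effect and reference inhibitor wells for full effect; higher means more IMPase inhibition seen as more IP1 and lower FRET ratio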
# Target sequence (P97697 whole entry, looked up): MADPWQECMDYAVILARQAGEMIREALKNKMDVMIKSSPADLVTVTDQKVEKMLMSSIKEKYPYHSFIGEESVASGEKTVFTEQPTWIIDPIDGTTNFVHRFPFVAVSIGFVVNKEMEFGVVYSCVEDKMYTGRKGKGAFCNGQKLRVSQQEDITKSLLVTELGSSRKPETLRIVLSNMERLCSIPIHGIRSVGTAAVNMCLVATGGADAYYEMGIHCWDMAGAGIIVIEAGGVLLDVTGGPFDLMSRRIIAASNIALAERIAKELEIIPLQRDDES
#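 CHO-M1, 2000 cells/well, cultured 16–30 h; cpd up to 46 uM; carbachol (50 uM solution, stimulation buffer w/ 50 mM LiCl, pH 7.4), 30 min 37C; IP-One TR-FRET, 10 min RT; Ex 320/Em 665, 620; Hill-fit AC50.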
# KinaseGlo FLuc: counter-screen: inhibitors of Kinase-Glo firefly luciferase; Q27757; Kinase-Glo luciferase, ATP luminescence, 8 min; Potency, µM (doses to about 38.3 µM), inactives show top-dose activity change, negative = inhibition, hits mostly inhibitors; actives 0.28% (n = 200,000); AID 1379; active = well fitted inhibition curve with a large enough effect; inconclusive = small, poorly fitted or top-dose-only effect; note: potency is the fitted concentration of half-maximal effect; nearly all actives have a fitted effect of over 60% in size
#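 Light output from Kinase-Glo luciferase with luciferin and 10 uM ATP in 50 mM imidazole pH 7.2, KCl, MgCl2, Tween 20, BSA; compound pin-delivered, 8-min ambient incubation, then luminescence read.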
# Starred values were filed as active, the others as inactive; ? = inconclusive; . = not tested or not shown; [ ] = another dose, or the depositor's remark. Unless noted, calls come from the whole dose curve; as a rule, active = well fitted inhibition curve with a large enough effect (not every such curve was filed as active); inconclusive = small, poorly fitted or top-dose-only effect, or another doubt; inactive = no such curve, though single readings can be large or run the other way. Unless noted, % is set by controls: 0 for no effect and ±100 for the full control effect.
SMILES,LMNA splice mod,HPGD inh,PNC inhibitor,ALDH1A1 inh,IMPase inh,KinaseGlo FLuc
COc1ccc(OCCNC(=O)c2ccccc2OCC(=O)N2CCCCC2)cc1,?,-14%,?,3.5µM*,-3,1%
O=C(COc1ccc(S(=O)(=O)NC2CCCCC2)cc1)NC1CCCCC1,-15%,2%,21,-11%,20,3%
O=C(Nc1cccc(Cl)c1)N1CCCC1,3%,-5%,13,18%,4,2%
CC(C)CCNC(=O)CN1C(=O)c2cccnc2Sc2ccccc21,-4%[46 µM],.,.,.,.,.
O=C(CSc1nccn1Cc1ccc2c(c1)OCO2)Nc1ccccc1F,-7%[46 µM],.,.,.,.,.
Nc1ccc(N2CCCCC2)c2nonc12,9%[46 µM],.,.,7.9µM*,.,-7%
CCc1ccc(NC(=O)CSc2c(C)cnc3c2c(=O)n(C)c(=O)n3C)cc1,-2%[46 µM],.,.,.,.,.
O=c1[nH]c(SCc2ccccc2F)nc2ccccc12,19%[46 µM],.,.,?,.,-1%
OCc1ccc(-c2ccc(-c3ccc(CO)s3)o2)s1,.,?,.,?,.,2%[39.9 µM]
O=C(O)CCCNC(=O)/C=C/c1ccco1,.,.,.,22µM*,.,.
CCCCC(=O)NCc1ccc(Cl)cc1,2%,14µM*,12,17%,.,4%
Cc1ccc(NC(=O)c2ccnc(C(C)(C)C)c2)cc1,?,-22%,-4,15%,2,0%
C/C(CCN1CCc2nc(-c3ccccc3)c(-c3ccccc3)cc2C1)=N\O[C@@H](C)CN1CCCc2nc(C)c(C)cc21,.,.,.,-14%[13.5 µM],.,.
C=CCNC(=O)c1ccc(-c2nc(-c3ccc(Cl)cc3Cl)cs2)cc1,-2%,4µM*,-21,1%,2,1%
Cc1ccc(-c2n[nH]c(=O)c3ccccc23)cc1S(=O)(=O)NCCO,-22%,14µM*,?,7%,8,-4%
CCOc1cc(/C=C2\SC(=O)N(CC(=O)Nc3ccccc3F)C2=O)cc([N+](=O)[O-])c1O,24%[46 µM],.,.,?,.,-3%
O=C(CSCc1c(F)cccc1Cl)NCc1ccncc1,?,.,.,?,.,-8%
CC1CCN(CCCn2c(=S)[nH]c3ccccc3c2=O)CC1,9%,-12%,?,3%,-3,-5%
COc1cccc(NC(=O)Cn2cc(S(=O)(=O)Cc3ccccc3F)c3ccccc32)c1,-7%[46 µM],.,.,.,.,.
O=[N+]([O-])c1ccc(N/N=C/c2c[nH]c3ccccc23)cc1,1%[0.0737 µM],-3%,29,-16%,4,-2%
Oc1cc2c(cc1O)[C@@H](c1ccccc1)CNCC2,11%,20µM*,8,3%,.,0%
Cc1ccc2[nH]c(=O)c(CN(Cc3cccs3)Cc3nnnn3CC3CCCO3)cc2c1 (stereo not given),4%,-12%,-18,20µM*,1,1%
COc1ccccc1Nc1nc(-c2sc(NC(=O)c3ccccc3)nc2C)cs1,5%,?,17,13µM*,9,-18%
CNc1ccc(Br)cc(C(=O)/C=C/c2cc(OC)ccc2OC)c1=O,7%,?,18,?,10,-2%
O=C(N/N=C\c1cccc(Cl)c1)c1n[nH]c2c1CCCC2,?,-8%,-24,?,4,-8%
CCc1ccc(/C=N\NC(=O)c2ccc(Br)o2)s1,9%,-24%,-3,-4%,.,-10%
N/C(=N\OC(=O)c1cccs1)c1ccccc1,-13%,32µM*,-5,3%,.,10µM*
